From PubChem
Most compounds without a hit are left out; they make up all but 16% or so of the library.
DT40 TDP1 CPT: qHTS for Inhibitors of human tyrosyl-DNA phosphodiesterase 1 (TDP1): qHTS in cells in presence of CPT; chicken DT40 Tdp1-/-;hTDP1 cells + 20 nM CPT, ATP luminescence, 48 h; Potency, µM (top dose mostly 46.2 µM), inactives show at the top dose activity change, negative = growth inhibition, actives largely listed as inhibitors; 420,000 tested, 12% active; AID 686979, 2013; note: potency is the fitted concentration of half-maximal effect; % is set by controls: 0 for no effect and ±100 for the full control effect; nearly all actives have a fitted effect of over 55% in size
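Cell growth measured by CellTiter-Glo luminescence after a minimum 48 h, 37 C compound exposure with 20 nM CPT in Tdp1-knockout DT40 cells stably expressing hTDP1, seeded 400/well; qHTS titration format.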
uPA generation: qHTS for Inhibitors of Cell Surface uPA Generation | Potency, µM (series often up to 38.3 µM), without a hit: at the highest dose activity change, negative = inhibition, hits mostly inhibitors | 330,000 tested, 0.31% active | cell surface uPA generation assay, qHTS; active = well fitted inhibition curve with a large enough effect; inconclusive = small, poorly fitted or top-dose-only effect; inactive = no such curve, though single readings can be large or run the other way; tested in mouse RAW 264.7 cells; note: potency is the fitted concentration of half-maximal effect; % is set by controls: 0 for no effect and ±100 for the full control effect; nearly all actives have a fitted effect of over 55% in size
TDP1 inh: qHTS Assay for Inhibitors of Tyrosyl-DNA Phosphodiesterase (TDP1). AID 485290, 2010. 350,000 tested, 0.28% active. Potency, µM (top dose mostly 130 µM), inactives show top-dose activity change, negative = inhibition, actives largely listed as inhibitors. Tyrosyl-DNA phosphodiesterase 1 (Homo sapiens), Q9NUW8. recombinant TDP1, AlphaScreen DNA substrate cleavage; note: potency is the fitted concentration of half-maximal effect; % is set by controls: 0 for no effect and ±100 for the full control effect; nearly all actives have a fitted effect of over 40% in size
Target sequence (Q9NUW8 whole entry, looked up): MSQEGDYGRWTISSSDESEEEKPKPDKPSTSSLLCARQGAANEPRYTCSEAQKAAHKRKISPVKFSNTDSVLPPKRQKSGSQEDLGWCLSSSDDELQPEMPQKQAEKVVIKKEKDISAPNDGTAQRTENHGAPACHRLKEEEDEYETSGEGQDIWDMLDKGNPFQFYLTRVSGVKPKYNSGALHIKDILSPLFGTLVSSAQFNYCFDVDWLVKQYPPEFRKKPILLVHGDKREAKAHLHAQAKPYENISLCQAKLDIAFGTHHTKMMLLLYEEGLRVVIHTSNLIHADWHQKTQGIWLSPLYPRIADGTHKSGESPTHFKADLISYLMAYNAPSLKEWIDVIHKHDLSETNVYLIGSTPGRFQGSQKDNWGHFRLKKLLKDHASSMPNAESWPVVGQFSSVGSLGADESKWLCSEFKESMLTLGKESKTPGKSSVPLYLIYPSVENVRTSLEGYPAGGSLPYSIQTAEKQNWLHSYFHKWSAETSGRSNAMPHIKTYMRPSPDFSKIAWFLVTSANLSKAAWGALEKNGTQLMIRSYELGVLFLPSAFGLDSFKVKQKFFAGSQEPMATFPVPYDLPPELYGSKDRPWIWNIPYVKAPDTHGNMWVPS
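Recombinant human Tdp1 (E. coli-expressed, 1 nM final) preincubated with compounds 15 min at room temperature, then 5'-biotin/3'-phosphotyrosine-FITC DNA substrate (15 nM final) added for 5 min. AlphaScreen beads (10 ug/ml final) added 10 min; cleavage lowers signal.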
DT40 TDP1 no CPT: qHTS for Inhibitors of human tyrosyl-DNA phosphodiesterase 1 (TDP1): qHTS in cells in absence of CPT. Potency, µM (top dose mostly 46.2 µM), for inactives: at the top dose activity change, negative = growth inhibition, most hits filed as inhibitors. 420,000 tested, 15% active. DT40 Tdp1-/- hTDP1 cells, no CPT, ATP luminescence, 48 h; note: potency is the fitted concentration of half-maximal effect; % is set by controls: 0 for no effect and ±100 for the full control effect; nearly all actives have a fitted effect of over 55% in size
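Stably hTDP1-transfected Tdp1-null chicken DT40 cells were treated with library compounds minus camptothecin and grown for at least 48 hr at 37 °C, after which cellular ATP was quantified by luminescence.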
miR-21 act: qHTS Assay for Modulators of miRNAs and/orActivators of miR-21. HeLa miR-21 FLuc reporter, luciferase, 48 h. Potency, µM (titrated, usually from 38.3 µM), inactives show top-dose activity change, positive = activation, most hits filed as activators. 340,000 tested, under 10 active. AID 2288, 2010;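 note: % of control where 0% means no effect; miR-21 action dims this reporter so a rising signal means less miR-21 action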
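Using DMEM plus 10% FBS, HeLa miR-21-FLuc cells are incubated with test compounds (final up to about 40uM) for 48 hours; firefly luciferase signal is then imaged following reagent-mediated lysis.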
Starred values were filed as active, the others as inactive; [ ] = dose if it differs, or a comment. Unless noted, calls come from the whole dose curve; as a rule, active = well fitted curve in the direction sought with a large enough effect; inconclusive = small, poorly fitted or top-dose-only effect, or another doubt; inactive = no such curve, though single readings can be large; an effect the other way counts as inactive or inconclusive.

`CN(C)S(=O)(=O)Oc1cccc(C(=O)Nc2ccc(Cl)cc2)c1` gave DT40 TDP1 CPT 8.2µM*, uPA generation -3%, TDP1 inh 2%, DT40 TDP1 no CPT 12µM* and miR-21 act 15%.
`C=CCN(CC=C)C(=O)C(=O)c1cc(C)n(-c2ccc([N+](=O)[O-])cc2)c1C` gave DT40 TDP1 CPT inconclusive, uPA generation 3%, TDP1 inh 6%, DT40 TDP1 no CPT 15µM* and miR-21 act 4%.
For Cc1nc(C)c(C(=O)Nc2ccc(Oc3ccccc3)cc2)o1 the results were DT40 TDP1 CPT inconclusive, uPA generation -7%, TDP1 inh 5%, DT40 TDP1 no CPT 15µM* and miR-21 act -3%.
`CC1CC(C)CN(S(=O)(=O)c2cc3c4c(c2)CCC(=O)N4CCC3)C1` (centres undefined) gave DT40 TDP1 CPT inconclusive, uPA generation 4%, TDP1 inh -4% and DT40 TDP1 no CPT 18µM*.
CC[C@H](C)/C=C(C)/C=C/C1=CC2=CC(=O)[C@]3(C)OC(=O)[C@@H](C(C)=O)[C@@H]3C2=CO1 was read as DT40 TDP1 CPT 2.1µM*, uPA generation -4%, TDP1 inh 5%, DT40 TDP1 no CPT -76% and miR-21 act -3%.
For CCOC(=O)N1CCC(NC(=O)c2cc(C(=O)Nc3ccc(F)cc3F)ccc2CO)CC1 the results were DT40 TDP1 CPT -25%, uPA generation 3%, TDP1 inh 0%, DT40 TDP1 no CPT -24% and miR-21 act -12%.
O=C(Nc1ccccc1)Nc1ccc(Oc2cccnc2)nc1 was read as DT40 TDP1 CPT inconclusive, uPA generation -19%, TDP1 inh -3%, DT40 TDP1 no CPT 16µM* and miR-21 act -9%.
`Cc1sc(NC(=O)c2ccco2)c(C(Nc2ccccn2)c2ccccc2)c1C` (centres undefined) gave DT40 TDP1 CPT -15%, uPA generation 0%, TDP1 inh 4%, DT40 TDP1 no CPT inconclusive and miR-21 act -24%.
For NC(=O)c1ccc(C[C@H](C(=O)O)N2C(=O)c3ccc(C(=O)O)cc3C2=O)cc1 the results were TDP1 inh 3%.
Screening Cn1nc(-c2ccccc2F)c2cc(C(=O)N3CCN(c4ccc(F)cc4)CC3)sc21 returned DT40 TDP1 CPT inconclusive, TDP1 inh 2%, DT40 TDP1 no CPT 16µM* and miR-21 act 15%.
Cc1ccc2c(c1)cc(CN(Cc1ccco1)C(=O)N1CCOCC1)c1nnnn12 was read as DT40 TDP1 CPT inconclusive, uPA generation -6%, TDP1 inh 6%, DT40 TDP1 no CPT -11% and miR-21 act 1%.
Screening Cc1ccc(C(=O)/C=C/c2ccccc2[N+](=O)[O-])cc1 returned DT40 TDP1 CPT inconclusive, uPA generation -8%, TDP1 inh 5%, DT40 TDP1 no CPT 18µM* and miR-21 act -20%.
`COc1ccc2nc(NC(=O)CSc3nnnn3C3CCCCC3)sc2c1` gave DT40 TDP1 CPT -4%, uPA generation 8%, TDP1 inh 4%, DT40 TDP1 no CPT -25% and miR-21 act -3%.
Screening CN(C)CCN(C(=O)c1ccccc1Cl)c1nc2c(Cl)cccc2s1 returned DT40 TDP1 CPT inconclusive, uPA generation 5%, TDP1 inh 3%, DT40 TDP1 no CPT inconclusive and miR-21 act 4%.
Screening Cc1ccc(-c2noc(CCC(=O)Nc3cccc(C(=O)NC4CC4)c3)n2)cc1 returned DT40 TDP1 CPT -8% and DT40 TDP1 no CPT inconclusive.
Screening Cc1sc2nc(CN(Cc3cccs3)C(=O)C3CC3)[nH]c(=O)c2c1C returned DT40 TDP1 CPT 16µM*, uPA generation -6%, TDP1 inh 2%, DT40 TDP1 no CPT 9.2µM* and miR-21 act 8%.
For CC(=O)c1ccc(C2CC34CN(Cc5cccc(Cl)c5)S(=O)(=O)C3CC2O4)cc1 (centres undefined) the results were TDP1 inh 10%.
For COc1ccc(NC(=O)c2ccccc2[N+](=O)[O-])cc1 the results were DT40 TDP1 CPT -13%, uPA generation -3%, TDP1 inh 1%, DT40 TDP1 no CPT -9% and miR-21 act -42%.
For Cc1c(C(=O)N/N=C/C(C)C)[nH]c2c([N+](=O)[O-])cccc12 the results were DT40 TDP1 CPT 4%, uPA generation -10%, TDP1 inh 4%, DT40 TDP1 no CPT 23µM* and miR-21 act 23%.
`CC(CC(=O)OCC(=O)Nc1ccc2[nH]c(=O)[nH]c2c1)c1ccccc1` (centres undefined) gave DT40 TDP1 CPT -10%, uPA generation 10%, TDP1 inh -6% and DT40 TDP1 no CPT inconclusive.
Screening CC(C)=CCC/C(C)=C/CC/C(C)=C/CSc1ccccc1C(=O)O returned TDP1 inh -9%[56.1 µM].
For Cc1ccccc1-n1c(CSC(=N)N)nc2ccccc2c1=O the results were DT40 TDP1 CPT 21µM*, uPA generation -5%, TDP1 inh 1%, DT40 TDP1 no CPT inconclusive and miR-21 act -14%.
COc1ccc(S(=O)(=O)N2CCCCCC2)cc1NC(=O)CN1C(=O)NC(C)(c2ccc(C)cc2)C1=O (centres undefined) was read as DT40 TDP1 CPT inconclusive, uPA generation 3%, TDP1 inh -5% and DT40 TDP1 no CPT inconclusive.
Cc1ccc2cccc(NC(=S)NC(=O)c3c(Br)cnn3C)c2n1 was read as DT40 TDP1 CPT -25%, uPA generation 3%, TDP1 inh 8%, DT40 TDP1 no CPT inconclusive and miR-21 act -8%.
COc1cc(/C=N/NC(=S)NCc2ccccc2)ccc1OCC#N was read as DT40 TDP1 CPT 21µM*, uPA generation 5%, TDP1 inh 0%, DT40 TDP1 no CPT 23µM* and miR-21 act 5%.
Screening COc1ccccc1NC(=O)CSC(N)=O returned DT40 TDP1 CPT inconclusive, uPA generation -6%, TDP1 inh 7%, DT40 TDP1 no CPT 21µM* and miR-21 act 6%.
CCCc1nnc(NC(=S)Nc2ccccc2)s1 was read as DT40 TDP1 CPT 4.6µM*, uPA generation -1%, TDP1 inh 5%, DT40 TDP1 no CPT 3.3µM* and miR-21 act -39%.
Screening Clc1ccc(-n2ncc3c(NCc4cccs4)ncnc32)cc1 returned DT40 TDP1 CPT -6%, uPA generation -1%, TDP1 inh 6%, DT40 TDP1 no CPT -1% and miR-21 act 24%.
For COC(=O)c1nn(Cc2ccccc2)c(=O)c2ccccc12 the results were DT40 TDP1 CPT inconclusive, uPA generation -2%, TDP1 inh -5%, DT40 TDP1 no CPT -22% and miR-21 act 6%.
